Data published in PubChem BioAssay.
For some assays here: Potency and affinity values are given separately. Calls of active or inactive are those of the source. Unless noted, how the calls were made is not given here.

Tests used:
[1] = antimalarial activity against Dd2 strain (AID 2302;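 active means growth inhibition above 50% at the single 2 µM test dose, taken to imply half-maximal potency below 2 µM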;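 further: 0% = DMSO untreated growth and 100% = chloroquine plus artemisinin killed control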); conditions: P. falciparum Dd2 in RBCs, LDH growth readout, 72 h; at 2 µM; stronger effect = higher value
[2] = HepG2 cytotoxicity, primary screen, cytotoxicity control for P. falciparum antimalarial project, cell-based, ATP luminescence (AID 2303;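 active means inhibition above 50%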;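 further: 0% = DMSO wells and 100% = digitonin-killed cells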); conditions: HepG2 viability, 24-48 h, at 10 µM, stronger effect = higher value
[3] = molecular target: L-lactate dehydrogenase (Plasmodium falciparum (isolate CDC / Honduras)) (UniProt Q27743); assay: PfLDH activity inhibition – cell lysate, 3D7 strain, counter-screen for P. falciparum growth inhibition project (AID 2304);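 further: 0% = vehicle and 100% = reference inhibitor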; conditions: P. falciparum 3D7 crude extract, LDH APAD/NBT absorbance; at 2 µM; stronger effect = higher value
[4] = inhibition of 3D7 malaria parasite growth – strain 3D7 (AID 2306);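 further: 0% = DMSO wells and 100% = chloroquine plus artemisinin control wells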; conditions: P. falciparum 3D7 erythrocytic growth, LDH absorbance, 72 h; at 2 µM; stronger effect = higher value
[5] = molecular target: Calcium-dependent protein kinase 1 (Plasmodium falciparum (isolate 3D7)) (UniProt P62344); assay: PfCDPK1 kinase inhibitors, biochemical, TCAMS library (AID 1159585; cut-off not given, nearly all actives have IC50 up to about 0.98 µM;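 further: inhibitors leave more ATP so luminescence rises with inhibition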); conditions: recombinant PfCDPK1, Kinase-Glo ATP depletion luminescence
[6] = molecular target: Plasmodium falciparum protein kinase 6 (PK6, PF3D7_1337100) (UniProt Q8IDW1); assay: PfPK6 kinase inhibitors, biochemical, TCAMS library (AID 1159586); conditions: recombinant PfPK6, Kinase-Glo ATP depletion luminescence
[7] = molecular target: Protein kinase 7 (PK7), Plasmodium falciparum 3D7 (PF3D7_0213400) (UniProt Q7YTF7); assay: inhibition of Plasmodium PK7 catalytic activity – biochemical, TCAMS antimalarial set, Kinase-Glo luminescence (AID 1159587); conditions: recombinant PfPK7, Kinase-Glo ATP depletion luminescence
[8] = molecular target: Calcium-dependent protein kinase 4 (Plasmodium falciparum (isolate 3D7)) (UniProt Q8IBS5); assay: PfCDPK4 kinase inhibitors, biochemical, TCAMS library (AID 1159588; cut-off not given, nearly all actives have IC50 up to about 0.91 µM); conditions: recombinant PfCDPK4, Kinase-Glo ATP depletion luminescence
Chain of Calcium-dependent protein kinase 4 (Plasmodium falciparum (isolate 3D7)) (Q8IBS5 whole entry, looked up): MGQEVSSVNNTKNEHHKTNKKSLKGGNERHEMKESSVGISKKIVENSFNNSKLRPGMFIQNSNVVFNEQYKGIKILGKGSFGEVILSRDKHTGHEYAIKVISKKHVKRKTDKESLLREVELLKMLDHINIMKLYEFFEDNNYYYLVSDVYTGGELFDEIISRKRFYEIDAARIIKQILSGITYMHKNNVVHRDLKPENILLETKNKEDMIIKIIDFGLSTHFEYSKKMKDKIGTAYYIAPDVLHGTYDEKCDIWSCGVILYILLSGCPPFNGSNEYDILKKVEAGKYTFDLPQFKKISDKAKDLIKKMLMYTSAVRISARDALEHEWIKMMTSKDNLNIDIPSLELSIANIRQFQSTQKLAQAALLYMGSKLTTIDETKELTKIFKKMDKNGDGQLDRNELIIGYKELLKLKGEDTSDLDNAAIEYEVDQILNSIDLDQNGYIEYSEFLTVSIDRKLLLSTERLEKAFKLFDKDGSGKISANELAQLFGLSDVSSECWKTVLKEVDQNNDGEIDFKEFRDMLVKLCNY

Chain of L-lactate dehydrogenase (Plasmodium falciparum (isolate CDC / Honduras)) (Q27743 whole entry, looked up): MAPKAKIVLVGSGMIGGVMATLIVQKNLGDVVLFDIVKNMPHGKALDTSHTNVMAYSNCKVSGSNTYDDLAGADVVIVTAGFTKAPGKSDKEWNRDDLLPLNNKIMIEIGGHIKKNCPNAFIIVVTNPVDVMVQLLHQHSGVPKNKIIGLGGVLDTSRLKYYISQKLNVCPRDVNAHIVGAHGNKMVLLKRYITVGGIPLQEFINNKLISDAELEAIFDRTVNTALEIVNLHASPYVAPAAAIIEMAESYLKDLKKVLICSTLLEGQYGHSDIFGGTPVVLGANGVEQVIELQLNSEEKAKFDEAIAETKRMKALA
Chain of Calcium-dependent protein kinase 1 (Plasmodium falciparum (isolate 3D7)) (P62344 whole entry, looked up): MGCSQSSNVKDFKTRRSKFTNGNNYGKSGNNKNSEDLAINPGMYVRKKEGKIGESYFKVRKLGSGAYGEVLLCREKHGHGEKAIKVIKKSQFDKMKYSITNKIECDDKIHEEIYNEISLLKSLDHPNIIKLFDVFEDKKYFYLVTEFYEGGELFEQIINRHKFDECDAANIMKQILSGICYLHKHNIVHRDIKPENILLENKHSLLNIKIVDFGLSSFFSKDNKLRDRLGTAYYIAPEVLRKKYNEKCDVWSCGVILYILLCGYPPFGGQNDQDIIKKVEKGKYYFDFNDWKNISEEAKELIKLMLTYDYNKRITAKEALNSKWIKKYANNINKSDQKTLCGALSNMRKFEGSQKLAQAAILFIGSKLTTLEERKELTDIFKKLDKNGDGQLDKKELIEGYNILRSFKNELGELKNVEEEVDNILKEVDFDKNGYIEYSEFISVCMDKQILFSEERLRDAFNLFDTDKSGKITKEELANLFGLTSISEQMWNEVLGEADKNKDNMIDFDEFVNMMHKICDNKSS
Chain of Plasmodium falciparum protein kinase 6 (PK6, PF3D7_1337100) (Q8IDW1 1-305): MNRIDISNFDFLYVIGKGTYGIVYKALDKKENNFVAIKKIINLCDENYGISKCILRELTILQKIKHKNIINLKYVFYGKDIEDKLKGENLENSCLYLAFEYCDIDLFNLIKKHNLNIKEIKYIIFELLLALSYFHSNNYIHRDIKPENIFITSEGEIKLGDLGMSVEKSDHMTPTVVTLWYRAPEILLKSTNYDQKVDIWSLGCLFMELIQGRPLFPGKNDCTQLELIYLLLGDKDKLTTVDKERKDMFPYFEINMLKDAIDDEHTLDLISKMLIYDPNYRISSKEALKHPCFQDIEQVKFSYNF
Chain of Protein kinase 7 (PK7), Plasmodium falciparum 3D7 (PF3D7_0213400) (Q7YTF7 1-343): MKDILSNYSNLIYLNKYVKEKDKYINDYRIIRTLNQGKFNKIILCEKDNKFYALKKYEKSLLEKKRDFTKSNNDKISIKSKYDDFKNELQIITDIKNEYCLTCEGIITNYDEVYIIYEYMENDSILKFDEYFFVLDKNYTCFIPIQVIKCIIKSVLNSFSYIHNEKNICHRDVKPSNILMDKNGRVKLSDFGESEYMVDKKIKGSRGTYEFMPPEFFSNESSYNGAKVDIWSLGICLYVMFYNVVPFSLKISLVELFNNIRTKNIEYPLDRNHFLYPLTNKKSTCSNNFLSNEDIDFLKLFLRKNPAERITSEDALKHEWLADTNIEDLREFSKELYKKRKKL

CN1CCCC1CCNc1ncc2c(-c3ccc(NC(=O)Nc4cc(C(F)(F)F)ccc4F)c(F)c3)nn(C)c2n1 (stereo unspecified)
inactive: inhibition [3] 1% | outcome [5] | outcome [6] | outcome [7] | outcome [8]
active: growth inhibition [1] 90% | inhibition [2] 100% | growth inhibition [4] 99%

COc1ccc2c(=O)c(C3CCC(c4ccc(Cl)cc4)CC3)c(C)[nH]c2c1 (stereo unspecified)
active: growth inhibition [1] 84% | growth inhibition [4] 97%
inactive: inhibition [2] 2% | inhibition [3] 1% | outcome [5] | outcome [6] | outcome [7] | outcome [8]

Cc1cc(Oc2ccc(-n3ccnc3)cc2)nc(N2CCN(CCCN3CCCC3)CC2)n1
active: growth inhibition [4] 90%
inactive: growth inhibition [1] 7% | inhibition [2] 5% | inhibition [3] 0% | outcome [5] | outcome [6] | outcome [7] | outcome [8]

COc1cc(NC(=O)c2cccs2)c(OC)cc1NC(=O)Nc1cccc(Cl)c1
active: growth inhibition [4] 83%
inactive: growth inhibition [1] 10% | inhibition [2] 5% | inhibition [3] -3% | outcome [5] | outcome [6] | outcome [7] | outcome [8]

O=C(Nc1cccc(CN2CCCN(Cc3ccc(O)cc3)CC2)c1)c1cccc(C(F)(F)F)c1
active: growth inhibition [1] 71% | growth inhibition [4] 101%
inactive: inhibition [2] 9% | inhibition [3] 3% | outcome [5] | outcome [6] | outcome [7] | outcome [8]

CC(C)COc1ccc(Cl)cc1Cc1ccc(-c2nc3ccc(CCN4CCCC4)cc3[nH]2)o1
active: growth inhibition [1] 94% | growth inhibition [4] 100%
inactive: inhibition [2] 34% | inhibition [3] 1% | outcome [5] | outcome [6] | outcome [7] | outcome [8]

CN(CCCN(C)c1cc(NC(=O)c2ccc(F)cc2)ccn1)Cc1cccc(O)c1
inactive: growth inhibition [1] 0% | inhibition [2] 2% | inhibition [3] 1% | outcome [5] | outcome [6] | outcome [7] | outcome [8]
active: growth inhibition [4] 90%

O=C(/C=C/c1ccc(Cl)c(Cl)c1)NCCCCCN1CCCC(CNS(=O)(=O)c2ccc(F)cc2)C1 (stereo unspecified)
active: inhibition [2] 56% | growth inhibition [4] 91%
inactive: growth inhibition [1] 7% | inhibition [3] 1% | outcome [5] | outcome [6] | outcome [7] | outcome [8]

COc1ccc2ncc(Cl)c([C@@H](O)CN3CCC(NCc4cc5c(cn4)OCCO5)CC3)c2c1
inactive: inhibition [2] 8% | inhibition [3] 3% | outcome [5] | outcome [6] | outcome [7] | outcome [8]
active: growth inhibition [1] 100% | growth inhibition [4] 101%

Cc1cccc(NC(=O)Nc2ccc(I)c(OCCN(C)C)c2)c1C
active: growth inhibition [4] 96%
inactive: growth inhibition [1] 17% | inhibition [2] 13% | inhibition [3] 1% | outcome [5] | outcome [6] | outcome [7] | outcome [8]

Cc1[nH]c2ccc(-c3ccccc3)cc2c(=O)c1Br
active: growth inhibition [1] 97% | growth inhibition [4] 97%
inactive: inhibition [2] -13% | inhibition [3] 4% | outcome [5] | outcome [6] | outcome [7] | outcome [8]

Cn1nc(-c2ccc(CNC3CCc4ccccc43)cc2)c2cnc(NCCN3CCCC3)nc21 (stereo unspecified)
inactive: growth inhibition [1] 17% | inhibition [2] 21% | inhibition [3] -2% | outcome [5] | outcome [6] | outcome [7] | outcome [8]
active: growth inhibition [4] 99%

CCCNc1ccc2nccc(CCN3CCC(NCc4ccc5c(n4)NC(=O)CS5)CC3)c2n1
active: growth inhibition [4] 103%
inactive: growth inhibition [1] -1% | inhibition [2] 24% | inhibition [3] -1% | outcome [5] | outcome [6] | outcome [7] | outcome [8]

CCN(CC)CCN(Cc1ccc(-c2ccc(C(F)(F)F)cc2)cc1)C(=O)Cn1c(CCc2ccccc2F)nc(=O)c2ccccc21
inactive: inhibition [2] 39% | inhibition [3] -1% | outcome [5] | outcome [6] | outcome [7] | outcome [8]
active: growth inhibition [1] 54% | growth inhibition [4] 95%

CC(=O)c1c(C)[nH]c(C(=O)Nc2ccc(-c3nc4ccc(C)cc4s3)cc2)c1C
inactive: growth inhibition [1] 40% | inhibition [2] 11% | inhibition [3] -2% | outcome [5] | outcome [6] | outcome [7] | outcome [8]
active: growth inhibition [4] 92%

CCCc1ccc(C(=O)N2[C@@H](c3nccs3)[C@@H](C(N)=O)C[C@@]2(CC(C)C)C(=O)O)cc1
inactive: inhibition [2] 16% | inhibition [3] 1% | outcome [5] | outcome [6] | outcome [7] | outcome [8]
active: growth inhibition [1] 80% | growth inhibition [4] 94%

Cc1[nH]c(C)c(-c2ccc(-c3ccc(Cl)cc3)cc2)c(=O)c1Cl
inactive: inhibition [2] -9% | inhibition [3] -6% | outcome [5] | outcome [6] | outcome [7] | outcome [8]
active: growth inhibition [1] 96% | growth inhibition [4] 96%

COc1cc2nc(-c3ccc(Br)cc3)cc(N)c2cc1OC
active: growth inhibition [1] 69% | inhibition [2] 90% | growth inhibition [4] 98%
inactive: inhibition [3] -3% | outcome [5] | outcome [6] | outcome [7] | outcome [8]

CCCCNCc1ccc(-c2nc(CN(CCCN3CCN(C)CC3)C(=O)Nc3cccc(Cl)c3)cs2)cc1
inactive: inhibition [2] 35% | inhibition [3] 4% | outcome [5] | outcome [6] | outcome [7] | outcome [8]
active: growth inhibition [1] 73% | growth inhibition [4] 99%

O=C(NC1CCN(CCC(NC(=O)c2ccccc2)c2ccc(Cl)c(Cl)c2)CC1)c1ccc(Cl)cc1 (stereo unspecified)
active: growth inhibition [4] 97%
inactive: growth inhibition [1] 36% | inhibition [2] 17% | inhibition [3] -2% | outcome [5] | outcome [6] | outcome [7] | outcome [8]

Cc1ccc(F)c(OCC2CCN(c3ccc(C(=O)NC4CC4)cn3)CC2)c1
active: growth inhibition [1] 95% | growth inhibition [4] 94%
inactive: inhibition [2] 4% | inhibition [3] 2% | outcome [5] | outcome [6] | outcome [7] | outcome [8]

COc1ccc2ncc(Cl)c(CCN3CCC(NCc4ccc5c(n4)NC(=O)CS5)CC3)c2c1
inactive: growth inhibition [1] 34% | inhibition [2] 26% | inhibition [3] -2% | outcome [5] | outcome [6] | outcome [7] | outcome [8]
active: growth inhibition [4] 100%

c1cc(CNC2Cc3ccccc3C2)cc(-c2cnc(N3CCNCC3)nc2)c1
inactive: inhibition [2] 43% | inhibition [3] -9% | outcome [5] | outcome [6] | outcome [7] | outcome [8]
active: growth inhibition [1] 65% | growth inhibition [4] 93%

O=C(Nc1cccc(CN2CCCN(CC3CC3)CC2)c1)c1ccc(Cl)c(Cl)c1
inactive: growth inhibition [1] 5% | inhibition [2] 13% | inhibition [3] 4% | outcome [5] | outcome [6] | outcome [7] | outcome [8]
active: growth inhibition [4] 92%

COc1cccc(CNC(=O)[C@@H]2CN(C(=O)c3ccccc3)CCN2)c1
inactive: growth inhibition [1] -1% | inhibition [2] 4% | inhibition [3] -2% | outcome [5] | outcome [6] | outcome [7] | outcome [8]
active: growth inhibition [4] 92%

Cc1nnsc1C(=O)Nc1cccc(-c2ccc(-c3nc4ccc(F)cc4[nH]3)cc2)c1
inactive: inhibition [3] 4% | outcome [5] | outcome [6] | outcome [7] | outcome [8]
active: growth inhibition [1] 89% | inhibition [2] 51% | growth inhibition [4] 100%

FC(F)(F)c1ccc2c(NN=Cc3cccc(Cl)c3)ccnc2c1
active: growth inhibition [1] 59% | growth inhibition [4] 93%
inactive: inhibition [2] 7% | inhibition [3] -3% | outcome [5] | outcome [6] | outcome [7] | outcome [8]

COC(=O)c1ccc(C2OC3(C(=O)c4ccccc4C3=O)C(OC)=C2Cl)cc1C(C)=O (stereo unspecified)
active: growth inhibition [1] 85% | growth inhibition [4] 99%
inactive: inhibition [2] -3% | inhibition [3] -2% | outcome [5] | outcome [6] | outcome [7] | outcome [8]

CCO[C@H]1CN[C@H](C#Cc2cc3c(Nc4ccc(OCc5cccc(F)c5)c(Cl)c4)ncnc3s2)C1
inactive: growth inhibition [1] 37% | inhibition [2] 8% | inhibition [3] 2% | outcome [5] | outcome [6] | outcome [7] | outcome [8]
active: growth inhibition [4] 100%

CN(CCCCCN1CCC(NC(=O)Nc2ccc(Oc3ccccc3)cc2)C1)C(=O)/C=C/c1ccc(Cl)c(Cl)c1 (stereo unspecified)
inactive: growth inhibition [1] 14% | inhibition [3] -2% | outcome [5] | outcome [6] | outcome [7] | outcome [8]
active: inhibition [2] 50% | growth inhibition [4] 98%

Cc1cc(NN=Cc2cccc([N+](=O)[O-])c2)c2cc(F)ccc2n1
inactive: inhibition [2] 3% | inhibition [3] -5% | outcome [5] | outcome [6] | outcome [7] | outcome [8]
active: growth inhibition [1] 99% | growth inhibition [4] 102%

c1cncc(CNc2ncc(-c3ccsc3)c(-c3nccs3)n2)c1
inactive: inhibition [2] -6% | inhibition [3] 2% | outcome [5] | outcome [6] | outcome [7] | outcome [8]
active: growth inhibition [1] 63% | growth inhibition [4] 81%

O=C(NCc1ccccc1)Nc1cccc(-c2cccc(-c3nc4ccc(C(F)(F)F)cc4[nH]3)c2)c1
inactive: growth inhibition [1] 30% | inhibition [3] 0% | outcome [5] | outcome [6] | outcome [7] | outcome [8]
active: inhibition [2] 56% | growth inhibition [4] 95%

Cc1noc(C)c1-c1ccc2c(Nc3ccc(C(F)(F)F)cc3)c(C(N)=O)cnc2c1
active: growth inhibition [1] 95% | growth inhibition [4] 100%
inactive: inhibition [2] 1% | inhibition [3] 6% | outcome [5] | outcome [6] | outcome [7] | outcome [8]

O=C(Nc1ccc(Oc2ccccc2)cc1)N(CCN1CCCC1)Cc1ccc(-c2ccc(CN3CCNCC3)cc2)cc1
inactive: inhibition [2] 48% | inhibition [3] -2% | outcome [5] | outcome [6] | outcome [7] | outcome [8]
active: growth inhibition [1] 90% | growth inhibition [4] 88%

CCCCCCNC(=O)c1nn(CCN2CCC(N3CCCC3)CC2)cc1-c1ccc(Cl)c(Cl)c1
inactive: growth inhibition [1] 33% | inhibition [2] 31% | inhibition [3] -2% | outcome [5] | outcome [6] | outcome [7] | outcome [8]
active: growth inhibition [4] 101%

O=C(/C=C/c1ccc(Cl)c(Cl)c1)NCCCCCN1CCCC(CNC(=O)/C=C/c2ccccc2)C1 (stereo unspecified)
active: growth inhibition [4] 98%
inactive: growth inhibition [1] 6% | inhibition [2] 37% | inhibition [3] -7% | outcome [5] | outcome [6] | outcome [7] | outcome [8]
